# Inconclusive results are not listed. Active and inactive are the calls of the source. The calls were made as follows, unless noted: active = hit-call score of the fitted dose curve at least 0.9, where 1 is the maximum; inactive = score below 0.9.
# Tests used:
# [1] = read-out: Monokine induced gamma interferon (MIG), CXCL9 (gene 4283); assay: BSK_3C_MIG: BioMAP Diversity Plus: 3C Assay for Monokine induced gamma interferon (MIG) Biomarker Activity (AID 2283021); conditions: primary human endothelial cells (HUVEC); actives raise or lower the signal
# Outline: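 ELISA measurement of MIG in human umbilical vein endothelial cells 24 h after treatment. Cytotoxicity tracked by SRB staining in parallel cultures; gain or loss of signal fitted relative to DMSO.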
# [2] = BSK_3C_SRB: Viability Assessment in the BioMAP Diversity Plus: 3C Assay (AID 2283023); conditions: primary human endothelial cells (HUVEC);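 also: fitted both ways against DMSO so a hit may be signal rise or drop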
# Outline: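 Absorbance at 560 nm of sulforhodamine B-stained (0.1%) total protein served as a cytotoxicity readout in human umbilical vein endothelial cells, 24 h after chemical treatment. Signal was fitted bidirectionally relative to DMSO.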
# [3] = read-out: Matrix Metallopeptidase 1 (MMP1), MMP1 (gene 4312); assay: BSK_BE3C_MMP1: BioMAP Diversity Plus: BE3C Assay for Matrix Metallopeptidase 1 (MMP1) Biomarker Activity (AID 2283024); conditions: primary human bronchial epithelial cells; actives raise or lower the signal
# Outline: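 ELISA measurement of MMP-1 after 24 h compound exposure of primary human bronchial epithelial cells. Changes in either direction fitted relative to DMSO; parallel SRB staining checked overt cytotoxicity.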
# [4] = BSK_3C_Vis: BioMAP Diversity Plus: 3C Assay for Morphology Visualization (AID 2283025); conditions: primary human endothelial cells (HUVEC);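 also: fitted both ways so gain or loss versus DMSO counts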;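 as to AC50: light microscopy image of cell morphology used as background control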
# Outline: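 Light-microscopy visualization of HUVEC cultures at 24 h post-treatment, with DMSO as baseline for bidirectional fitting.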
# [5] = read-out: Pselectin, SELP (gene 6403); assay: BSK_4H_Pselectin: BioMAP Diversity Plus: 4H Assay for Pselectin Biomarker Activity (AID 2283026); conditions: primary human endothelial cells (HUVEC); actives raise or lower the signal
# Outline: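 ELISA of surface P-selectin on HUVEC, 24 h after dosing, with parallel SRB staining (0.1% after 10% TCA fixation, 560 nm) for overt cytotoxicity. Activity fitted in both directions relative to DMSO.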
# [6] = BSK_4H_SRB: Viability Assessment in the BioMAP Diversity Plus: 4H Assay (AID 2283027); conditions: primary human endothelial cells (HUVEC);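 also: cells exposed to compound for 24 h before staining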;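 as to AC50: curves fitted both ways versus DMSO so AC50 may be loss or gain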
# Outline: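 Cytotoxicity read-out in primary human endothelial cells: after 24 h compound exposure, cells were TCA-fixed (10%), stained with 0.1% SRB and absorbance taken at 560 nm. Values fitted in both directions relative to DMSO.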
# [7] = read-out: Urokinase-type plasminogen activator receptor (uPAR), PLAUR (gene 5329); assay: BSK_4H_uPAR: BioMAP Diversity Plus: 4H Assay for Urokinase-type plasminogen activator receptor (uPAR) Biomarker Activity (AID 2283030); conditions: primary human endothelial cells (HUVEC); actives raise or lower the signal
# Outline: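 Cell-surface uPAR ELISA signal, measured 24 h after dosing human umbilical vein endothelial cells, was analyzed with bidirectional fitting relative to DMSO. Parallel SRB staining of total protein tracked overt cytotoxicity.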
# [8] = read-out: Vascular endothelial growth factor receptor 2 (Homo sapiens) (UniProt P35968); assay: BSK_4H_VEGFRII: BioMAP Diversity Plus: 4H Assay for Vascular endothelial growth factor receptor 2 (VEGFR2) Biomarker Activity (AID 2283031); conditions: primary human endothelial cells (HUVEC); actives raise or lower the signal
# Outline: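 ELISA read-out of VEGFRII in primary human umbilical vein endothelium, taken 24 h after chemical treatment. Responses are expressed relative to DMSO, with bidirectional fitting.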
# [9] = read-out: Human Leukocyte Antigen - DR isotype (HLADR), HLA-DRA (gene 3122); assay: BSK_BE3C_HLADR: BioMAP Diversity Plus: BE3C Assay for Human Leukocyte Antigen - DR isotype (HLADR) Biomarker Activity (AID 2283032); conditions: primary human bronchial epithelial cells; actives raise or lower the signal
# Outline: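 Cell-surface HLA-DR ELISA readout at 24 h after dosing in the BE3C primary human lung bronchial epithelial system; gain or loss of signal against DMSO, with parallel sulforhodamine B staining of total protein for overt cytotoxicity.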
# [10] = read-out: Vascular cell adhesion molecule 1 (VCAM1), VCAM1 (gene 7412); assay: BSK_4H_VCAM1: BioMAP Diversity Plus: 4H Assay for Vascular cell adhesion molecule 1 (VCAM1) Biomarker Activity (AID 2283033); conditions: primary human endothelial cells (HUVEC); actives raise or lower the signal;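 as to outcome: cell-surface VCAM-1 protein measured by ELISA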
# Outline: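 VCAM-1 ELISA read 24 h after chemical dosing of HUVEC in the BioMAP 4H system, with gain or loss of signal fitted relative to DMSO. Parallel SRB staining (560 nm) checked overt cytotoxicity.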
# [11] = read-out: Interferon-gamma inducible Protein 10 (IP10), CXCL10 (gene 3627); assay: BSK_BE3C_IP10: BioMAP Diversity Plus: BE3C Assay for Interferon-gamma inducible Protein 10 (IP10) Biomarker Activity (AID 2283034); conditions: primary human bronchial epithelial cells; actives raise or lower the signal
# Outline: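 IP-10 quantified by ELISA in human primary bronchial epithelial cell cultures at 24 hours post-dosing. Gain or loss of signal fitted relative to DMSO; parallel SRB staining assessed overt cytotoxicity.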
# [12] = read-out: Monokine induced gamma interferon (MIG), CXCL9 (gene 4283); assay: BSK_BE3C_MIG: BioMAP Diversity Plus: BE3C Assay for Monokine induced gamma interferon (MIG) Biomarker Activity (AID 2283035); conditions: primary human bronchial epithelial cells; actives raise or lower the signal;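 also: MIG protein measured by ELISA in BE3C cultures after 24 h of dosing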
# Outline: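 ELISA quantified MIG after 24 h exposure of primary bronchial epithelial cultures, analysed in both directions relative to DMSO. Cytotoxicity tracked in parallel cultures by sulforhodamine B staining.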
# [13] = read-out: Transforming growth factor beta 1 (TGFb1), TGFB1 (gene 7040); assay: BSK_BE3C_TGFb1: BioMAP Diversity Plus: BE3C Assay for Transforming growth factor beta 1 (TGFb1) Biomarker Activity (AID 2283036;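 as to outcome: TGF-b1 protein level measured by ELISA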); conditions: primary human bronchial epithelial cells; actives raise or lower the signal
# Outline: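 ELISA readout of TGF-b1 from human lung bronchial epithelial primary cells, taken 24 h post-treatment. Gain or loss of signal fitted relative to DMSO baseline, with parallel SRB staining for overt cytotoxicity.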
# [14] = read-out: Plasminogen activator inhibitor-1 (PAI1), SERPINE1 (gene 5054); assay: BSK_BE3C_PAI1: BioMAP Diversity Plus: BE3C Assay for Plasminogen activator inhibitor-1 (PAI1) Biomarker Activity (AID 2283037); conditions: primary human bronchial epithelial cells; actives raise or lower the signal
# Outline: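 PAI-1 was measured by ELISA in human primary bronchial epithelial cultures 24 h after chemical dosing, with cytotoxicity checked by SRB total-protein staining in parallel cultures. Activity was fitted in both directions relative to DMSO.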
# [15] = read-out: urokinase plasminogen activator (uPA), PLAU (gene 5328); assay: BSK_BE3C_uPA: BioMAP Diversity Plus: BE3C Assay for urokinase plasminogen activator (uPA) Biomarker Activity (AID 2283038); conditions: primary human bronchial epithelial cells; actives raise or lower the signal;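 also: uPA protein level quantified by ELISA in cell cultures; uPA read one day after compound addition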
# Outline: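 Bronchial epithelial cells (human, primary); chemical 24 h; uPA by ELISA; bidirectional fit vs DMSO. SRB (0.1%, after 10% TCA fixation, 560 nm) in parallel cultures for cytotoxicity.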
# [16] = read-out: Urokinase-type plasminogen activator receptor (uPAR), PLAUR (gene 5329); assay: BSK_BE3C_uPAR: BioMAP Diversity Plus: BE3C Assay for Urokinase-type plasminogen activator receptor (uPAR) Biomarker Activity (AID 2283039); conditions: primary human bronchial epithelial cells; actives raise or lower the signal;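 also: cells exposed to compound for one day before measurement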
# Outline: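 uPAR levels were measured by ELISA after 24 h compound treatment of primary human bronchial epithelial cells, fitted in both directions relative to DMSO. Parallel SRB staining served as the cytotoxicity read-out.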
# [17] = read-out: Interleukin-6 (IL6), IL6 (gene 3569); assay: BSK_CASM3C_IL6: BioMAP Diversity Plus: CASM3C Assay for Interleukin-6 (IL6) Biomarker Activity for (AID 2283040); conditions: primary human coronary artery smooth muscle cells; actives raise or lower the signal
# [18] = read-out: Thrombomodulin, THBD (gene 7056); assay: BSK_3C_Thrombomodulin: BioMAP Diversity Plus: 3C Assay for Thrombomodulin Biomarker Activity (AID 2283029); conditions: primary human endothelial cells (HUVEC); actives raise or lower the signal
# Outline: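 ELISA measurement of thrombomodulin on HUVEC surface 24 h after chemical dosing; activity fitted in both directions relative to DMSO vehicle.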
# [19] = molecular target: human Vitamin D Receptor (VDR), VDR (gene 7421) (UniProt P11473); assay: ATG_VDR_TRANS: Attagene TRANS-FACTORIAL HepG2 Assay for human Vitamin D Receptor (VDR) (AID 2283022; active = hit-call score of the fitted dose curve at least 0.9, where 1 is the maximum)
# human Vitamin D Receptor (VDR), VDR (gene 7421), sequence (P11473 whole entry, looked up, the tested form may be a part): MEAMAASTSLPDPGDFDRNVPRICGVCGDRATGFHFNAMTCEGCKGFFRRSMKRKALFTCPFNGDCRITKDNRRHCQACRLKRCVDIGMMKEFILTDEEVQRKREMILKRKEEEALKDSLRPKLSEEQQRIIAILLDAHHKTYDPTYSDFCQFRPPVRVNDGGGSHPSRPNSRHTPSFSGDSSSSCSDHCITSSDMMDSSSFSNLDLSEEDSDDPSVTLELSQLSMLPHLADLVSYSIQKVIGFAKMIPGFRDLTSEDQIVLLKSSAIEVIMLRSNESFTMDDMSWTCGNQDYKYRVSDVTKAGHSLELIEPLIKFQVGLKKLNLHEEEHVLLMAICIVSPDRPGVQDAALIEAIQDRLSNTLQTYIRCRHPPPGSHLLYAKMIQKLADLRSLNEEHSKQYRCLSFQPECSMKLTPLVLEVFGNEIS
# Outline: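 Steps: transfect HepG2 with GAL4-UAS-driven reporter constructs; dose compounds 24 h; isolate RNA, reverse-transcribe, PCR-amplify with 6-FAM-labelled primer extension and HpaI digestion; quantify fragments by capillary electrophoresis relative to DMSO.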
structure (smiles),measurement,setting,value
CCCCOC(=O)CCCCCCCC(=O)OCCCC,outcome,[1],inactive
same,outcome,[2],inactive
same,outcome,[3],inactive
same,outcome,[4],inactive
same,outcome,[5],inactive
same,outcome,[6],inactive
same,outcome,[7],inactive
same,outcome,[8],inactive
same,outcome,[9],inactive
same,outcome,[10],inactive
same,outcome,[11],inactive
same,outcome,[12],inactive
same,outcome,[13],inactive
same,outcome,[14],inactive
same,outcome,[15],inactive
same,outcome,[16],inactive
same,outcome,[17],inactive
CC(C)(N=C=O)c1cccc(C(C)(C)N=C=O)c1,outcome,[1],inactive
same,outcome,[2],inactive
same,outcome,[3],inactive
same,outcome,[4],inactive
same,outcome,[5],inactive
same,outcome,[6],inactive
same,outcome,[7],inactive
same,outcome,[8],inactive
same,outcome,[9],inactive
same,outcome,[10],inactive
same,outcome,[11],inactive
same,outcome,[12],inactive
same,outcome,[13],inactive
same,outcome,[14],inactive
same,outcome,[15],inactive
same,outcome,[16],inactive
same,outcome,[17],inactive
c1ccc2cc(Nc3ccc(Nc4ccc5ccccc5c4)cc3)ccc2c1,outcome,[1],inactive
same,outcome,[2],inactive
same,outcome,[3],inactive
same,AC50,[4],8.8 µM (active)
same,outcome,[5],inactive
same,outcome,[6],inactive
same,outcome,[7],inactive
same,outcome,[8],inactive
same,outcome,[9],inactive
same,outcome,[10],inactive
same,outcome,[11],inactive
same,outcome,[12],inactive
same,outcome,[13],inactive
same,outcome,[14],inactive
same,outcome,[15],inactive
same,outcome,[16],inactive
same,outcome,[17],inactive
CCCCCCC(CO)CCCC (configuration not stated),outcome,[1],inactive
same,outcome,[2],inactive
same,outcome,[3],inactive
same,outcome,[5],inactive
same,outcome,[6],inactive
same,outcome,[18],inactive
same,outcome,[7],inactive
same,outcome,[8],inactive
same,outcome,[9],inactive
same,outcome,[10],inactive
same,outcome,[11],inactive
same,outcome,[12],inactive
same,outcome,[14],inactive
same,outcome,[15],inactive
same,outcome,[16],inactive
same,outcome,[17],inactive
CC(C)=CCCC(C)CC(=O)O (configuration not stated),outcome,[19],inactive
CC1(C)C2=CCCC(C)(C)[C@]23CC[C@H]1C3,outcome,[1],inactive
same,AC50,[2],30.4 µM (active)
same,outcome,[3],inactive
same,AC50,[4],37.4 µM (active)
same,AC50,[5],20 µM (active)
same,outcome,[6],inactive
same,outcome,[7],inactive
same,outcome,[8],inactive
same,AC50,[9],20 µM (active)
same,outcome,[10],inactive
same,AC50,[11],20 µM (active)
same,outcome,[12],inactive
same,AC50,[13],20 µM (active)
same,outcome,[14],inactive
same,outcome,[15],inactive
same,outcome,[16],inactive
same,AC50,[17],30.2 µM (active)
C=C(C)C(=O)OCC(CC)(COC(=O)C(=C)C)COC(=O)C(=C)C,outcome,[1],inactive
same,outcome,[2],inactive
same,outcome,[3],inactive
same,outcome,[4],inactive
same,outcome,[5],inactive
same,AC50,[6],9.41 µM (active)
same,outcome,[7],inactive
same,outcome,[8],inactive
same,outcome,[9],inactive
same,AC50,[10],19.7 µM (active)
same,outcome,[11],inactive
same,outcome,[12],inactive
same,outcome,[13],inactive
same,outcome,[14],inactive
same,outcome,[15],inactive
same,outcome,[16],inactive
same,outcome,[17],inactive

# — PubChem BioAssay (EPA / NIEHS)
